Source: PubChem BioAssay (several laboratories)
RecA intein inh: blocks M. tuberculosis RecA intein splicing. 290,000 compounds, 0.75% hits. cell-free RecA intein splicing, fluorescence. inhibition, % (no concentration beside the values). P9WHJ3; in the data active means inhibition above about 30%; inconclusive means no clear call, values can overlap the other calls
Target sequence (P9WHJ3 whole entry, looked up): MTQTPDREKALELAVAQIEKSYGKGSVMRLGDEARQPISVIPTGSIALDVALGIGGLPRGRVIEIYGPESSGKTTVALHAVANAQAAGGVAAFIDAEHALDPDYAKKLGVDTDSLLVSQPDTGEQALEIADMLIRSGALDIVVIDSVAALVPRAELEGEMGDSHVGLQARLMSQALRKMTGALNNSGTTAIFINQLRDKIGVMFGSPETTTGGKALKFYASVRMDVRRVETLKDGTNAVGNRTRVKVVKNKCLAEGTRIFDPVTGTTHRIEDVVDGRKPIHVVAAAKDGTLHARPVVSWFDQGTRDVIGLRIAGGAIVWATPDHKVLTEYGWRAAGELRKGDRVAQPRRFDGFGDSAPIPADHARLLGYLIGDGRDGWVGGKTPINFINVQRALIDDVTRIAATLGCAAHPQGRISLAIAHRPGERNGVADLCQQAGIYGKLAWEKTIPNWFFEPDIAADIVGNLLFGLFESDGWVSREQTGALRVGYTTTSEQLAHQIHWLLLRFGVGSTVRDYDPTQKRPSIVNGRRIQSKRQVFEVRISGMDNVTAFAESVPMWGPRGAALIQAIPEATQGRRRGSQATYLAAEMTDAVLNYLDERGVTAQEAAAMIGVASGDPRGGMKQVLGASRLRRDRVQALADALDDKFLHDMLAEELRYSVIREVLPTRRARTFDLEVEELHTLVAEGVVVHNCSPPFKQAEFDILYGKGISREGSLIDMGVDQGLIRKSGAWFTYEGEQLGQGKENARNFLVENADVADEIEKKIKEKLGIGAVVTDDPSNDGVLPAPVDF
Mtb bLac sens: beta-lactam sensitization of Mtb H37Rv. M. tuberculosis H37Rv growth with meropenem, percent inhibition. inhibition, % at 25 µM. 330,000 compounds, 0.27% hits. AID 434955; call rule not given here;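 further: growth measured after seven days incubation then overnight dye step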
CCHFV vOTU inh: blocks the CCHF virus ovarian tumor domain protease; CCHFV vOTU protease, Pep-AMC fluorescence; inhibition, % at 11.5 µM; 370,000 compounds, 0.55% hits; AID 651958; in the data active means inhibition above about 30%
PfHsp40 rescue: rescue of PfHsp40-mediated yeast toxicity; S. cerevisiae expressing PfHsp40, growth rescue, ATP luminescence; growth rescue, % at 12.5 µM; 340,000 compounds, 0.68% hits; AID 504582; in the data active means growth rescue above about 28%, passing the limit was not always enough; inconclusive means no clear call, values can overlap the other calls;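 further: yeast W303a lacking pdr1 and pdr3 grown in galactose medium; growth measured after three days at 30 °C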
Mtb hypoxia rep: reduces hypoxia-regulated biosensor signal in M. tuberculosis. fluorescence inhibition, % (test concentration not listed). AID 1159583. 300,000 compounds, 0.1% hits. M. tuberculosis hypoxia-regulated fluorescent reporter, fluorescence; in the data active means fluorescence inhibition mostly above about 23%, no sharp cut-off; inactive means mostly below about 17%
A number is an active result; – = inactive; ? = inconclusive; · = no result given. Most compounds without a hit are left out; they make up all but 1.7% or so of the library.

SMILES	RecA intein inh	Mtb bLac sens	CCHFV vOTU inh	PfHsp40 rescue	Mtb hypoxia rep
CC(C)(C)c1ccc(NC(=O)COC(=O)c2ccc([N+](=O)[O-])s2)cc1	·	–	–	–	–
O=C(O)CC1OCC=C2CN3CCC45c6ccccc6NC4C1C2CC35 (stereo unspecified)	–	–	–	–	·
CCOc1ccc2[nH]c(=O)c(CN(Cc3cccnc3)C(=O)Nc3ccccc3OC)cc2c1	–	–	–	–	–
CCCc1cc(-n2ccnc2)n2c(nc3ccccc32)c1C#N	–	–	–	–	·
CC(C)(C)C1CCc2[nH]c3ccccc3c(=O)c2C1 (stereo unspecified)	–	–	–	102	–
COC(=O)C1CC(=NNS(=O)(=O)c2ccc(C)cc2)c2ccsc2C1 (stereo unspecified)	·	·	·	·	–
C=CCC1(O)C(=O)Nc2ccccc21 (stereo unspecified)	–	–	–	54.8	–
C=C1C(=O)C23CCC4C(C)(C(=O)OC)CCCC4(C)C2CCC1(O)C3 (stereo unspecified)	·	·	–	242	·
Cc1cccc(/C=N/n2c(COc3ccccc3)n[nH]c2=S)c1	–	–	–	–	·
Cc1onc(-c2ccccc2)c1-c1nc2cc(Cl)ccc2c(=O)o1	36	–	–	–	·
Cc1ccc(C(=O)ON=Cc2ccc(N3CCCCC3)c([N+](=O)[O-])c2)cc1	·	·	·	·	–
CCc1c(C2(O)CCCCC2)[nH]c2ccc(C(F)(F)F)cc12	–	–	–	351	·
CC(C)COc1ccc(S(=O)(=O)n2cc(F)c(=O)[nH]c2=O)cc1	–	–	–	36	–
O=C(NCCCN1CCOCC1)c1cccc(NC(=O)c2ccccc2)c1	–	–	–	122	·
CCOC(=O)N1C2=NC(C(=O)OC)=C(C(=O)OC)C3Nc4ccccc4[C@]23CC1C(=O)OC (stereo partly specified)	·	·	·	·	–
CCCOC(=O)c1ccc(OC(=O)c2ccco2)cc1	37	–	–	–	–
CCCNC(=O)c1ccc2c(=O)c(O)c(-c3ccc(C)cc3)[nH]c2c1	–	–	–	–	·
C[C@@H]1CC=C[C@H]2[C@H]1C(=O)N(Cc1ccccc1)[C@H]2c1ccc(F)c(Br)c1	32	·	·	·	·
CC(C)c1ccc(C2C3CSCC=C3C(C#N)=C(N)C2(C#N)C#N)cc1 (stereo unspecified)	36	–	·	·	·
COc1ccc(S(=O)(=O)NCc2cc(=O)n(C)c(=O)n2C)cc1C	–	–	–	41.0	–
C#CCOCCOCCOCCNc1nc(N2CCN(C(=O)C(CCCCN)n3cc(C(N)C(C)CC)nn3)CC2)nc(N2CCN(C(=O)C(C(C)CC)n3cc(C(N)CC(C)C)nn3)CC2)n1 (stereo unspecified)	·	·	·	·	–
O=C(COc1ccc(Cl)cc1Cl)NN=Cc1ccc(OC2OC(CO)C(O)C(O)C2O)cc1 (stereo unspecified)	·	·	·	·	–
O=C1CC(N2CCCCCC2)C(=O)N1c1ccc2c(c1)OCO2 (stereo unspecified)	–	–	–	78.0	–
CC(C)=CCC[C@H](C)CC1Cc2[nH]c(=S)[nH]c(=O)c2C(c2ccc(F)cc2)O1 (stereo partly specified)	·	·	–	·	·
COc1ccc(NC(=O)CON=CC(=O)Nc2ccc(C)cc2)c(OC)c1	·	–	–	–	26
SMILES	RecA intein inh	Mtb bLac sens	CCHFV vOTU inh	PfHsp40 rescue	Mtb hypoxia rep
CC1(C)Cc2c(C#N)c(N)n(-c3ccccc3)c(=S)c2CO1	–	–	–	–	–
O=C1c2cccc3cccc(c23)C(=O)N1CC1CCN(S(=O)(=O)c2ccccc2)CC1	·	·	–	–	–
Cc1ccc(COc2ccc(Br)cc2/C=N/O)cc1	–	–	–	449.9	·
Cc1nc2ccccc2c2c1C(=O)N(C(C)C)C2=O	41	–	–	–	–
N#CC1=C(N)Oc2n[nH]c(-c3cccs3)c2C1c1ccncc1 (stereo unspecified)	59.9	–	–	–	–
COC(=O)Cc1c(C)[nH]n(-c2cc(Cl)cc(Cl)c2)c1=O	40	–	–	–	–
O=[N+]([O-])c1cc2oc3c(c2c(C=NCc2ccccc2)c1O)CCCC3	–	–	–	230.4	·
O=C(c1ccc(Cl)c(Cl)c1)N1CCC(=O)N(C(COCc2ccc(Cl)cc2)Cc2ccccc2)CC1 (stereo unspecified)	–	–	–	30	–
COCCCNC(=O)c1c(N)n(N=Cc2ccccn2)c2nc3ccccc3nc12	·	·	·	·	–
O=C(O)c1ccc(-n2c(=O)c3ccccc3c3ccccc3c2=O)cc1	32	–	–	–	·
CC1=[N+](C)c2c(ccc3cccnc23)C1(C)C	·	·	30.7	–	–
Cc1cccc(CCNC(=O)CN(C)S(=O)(=O)c2cnc[nH]2)c1	–	–	–	70	–
CC(C)(C)c1nnc(N/N=C/c2ccccc2O)n(N)c1=O	–	–	–	71	·
COc1ccccc1NC(=S)NN=C(C)c1ccccn1	·	·	–	180	·
CCc1ccc(-c2cc(C(=O)N3N=C(C(F)F)CC3(O)C(F)F)c3ccccc3n2)cc1 (stereo unspecified)	–	–	–	174	–
Cc1ccccc1N1CCN(S(=O)(=O)C[C@]23CCC(CC2NC(=O)C(N)CCS(C)(=O)=O)C3(C)C)CC1 (stereo partly specified)	·	·	·	·	–
CCOC(=O)C1=C(C)OC(N)=C(C#N)C1c1c(C)nn(-c2ccc(C)cc2)c1Cl (stereo unspecified)	–	·	·	·	·
C=CCN(CC=C)C(=S)NC(=O)c1ccc(OC)c(Br)c1	–	–	·	56	–
N#C/C(=C\c1cccc(Oc2ccccc2)c1)C(=O)N1CCOCC1	–	–	–	235	–
O=C(Nc1cccnc1)c1ccc2ccccc2c1O	–	–	–	173	–
CCOC(=O)c1ccc(NC(=S)N(Cc2cccnc2)Cc2ccco2)cc1	–	–	–	388.7	–
COc1cc(C(=O)NC(=S)NNC(=O)c2cnccn2)cc(OC)c1OC	–	–	–	132.0	–
Cc1ccccc1C(=O)Nc1scc(-c2ccc(Br)cc2)c1C(=O)O	–	–	–	–	–
COc1ccc(NS(=O)(=O)c2ccc(NC(=O)c3ccc(CN4CCOCC4)cc3)cc2)cc1	–	–	–	50	–
COc1ccc(OC)c2c1C(=O)C(Cl)=C(Cl)C2=O	–	–	–	612.9	·
SMILES	RecA intein inh	Mtb bLac sens	CCHFV vOTU inh	PfHsp40 rescue	Mtb hypoxia rep
Cc1ccc(SCCNC(=S)Nc2ccccc2)cc1	–	–	–	–	·
COc1ccc(CC(=O)NN=C(C)CC(=O)Nc2ccc(N(C)C)cc2)cc1OC	·	·	·	·	–
CC(/C=C/c1ccco1)=NNC(=O)C1COc2ccccc2O1 (stereo unspecified)	·	·	·	·	–
O=C(CN1/C(=C(/O)c2ccccc2)C(=O)c2ccccc2S1(=O)=O)c1ccccc1	–	–	–	80	–
COc1cc(C=NNc2ncc(C(F)(F)F)cc2Cl)cc(OC)c1OC	·	·	·	·	–
COc1ccccc1/C=C/C=NNC(=O)CCC1C(=O)NN=C1C (stereo unspecified)	·	·	·	·	–
Cc1ccc(N2CCN(N=C/C=C/c3ccccc3)CC2)cc1	·	·	·	·	–
CCCCNc1c(-c2ccc(SC3CCCCC3)cc2)nc2ccccn12	–	–	–	–	–
O=C(COC(=O)c1ccccc1C(=O)c1ccccc1)Nc1ccc(SC(F)F)cc1	–	–	–	94.2	–
CC(=NNC(=S)Nc1cccc(C)c1)c1ccccn1	·	·	–	116	·
COCCCNC(=O)CC(=O)NN=Cc1ccc(SC)cc1	·	·	·	·	–
